From PubChem
ALOX12 inh = Primary qHTS assay for inhibitors of human arachidonate 12S-lipoxygenase (ALOX12): Round 2. purified 12hLO, xylenol orange hydroperoxide absorbance. Potency, µM (doses to about 108 µM), for the others: top-dose activity change, negative = inhibition, hits mostly inhibitors. actives 1.1% (n = 580,000). AID 1671190, 2021; note: potency is the fitted concentration of half-maximal effect
Target sequence (P18054 whole entry, looked up): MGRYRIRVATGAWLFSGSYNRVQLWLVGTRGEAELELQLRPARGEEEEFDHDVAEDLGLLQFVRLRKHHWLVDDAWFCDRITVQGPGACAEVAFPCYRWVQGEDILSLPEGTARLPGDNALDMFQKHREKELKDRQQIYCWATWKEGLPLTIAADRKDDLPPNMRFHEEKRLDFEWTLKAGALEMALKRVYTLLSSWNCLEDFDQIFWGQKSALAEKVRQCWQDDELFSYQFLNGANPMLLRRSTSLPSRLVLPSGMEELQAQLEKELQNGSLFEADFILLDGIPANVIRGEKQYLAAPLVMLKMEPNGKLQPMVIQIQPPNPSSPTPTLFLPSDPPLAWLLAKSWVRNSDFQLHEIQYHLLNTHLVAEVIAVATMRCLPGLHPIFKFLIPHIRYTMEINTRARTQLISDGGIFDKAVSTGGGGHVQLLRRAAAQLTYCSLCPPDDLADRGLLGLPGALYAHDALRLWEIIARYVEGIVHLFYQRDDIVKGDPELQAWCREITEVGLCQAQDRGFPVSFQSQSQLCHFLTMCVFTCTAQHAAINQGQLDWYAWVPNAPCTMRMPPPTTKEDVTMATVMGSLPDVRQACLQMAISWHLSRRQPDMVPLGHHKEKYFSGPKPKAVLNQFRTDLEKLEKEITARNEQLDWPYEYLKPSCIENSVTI
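Purified human 12hLO at 150 nM in 25 mM Hepes, 0.01% Triton X-100, pH 7.0, preincubated 15 min at room temperature with compound. Reaction started with 40 uM arachidonic acid, 30 min at room temperature. Hydroperoxide measured by Fe-xylenol orange, 573/405 nm absorbance ratio.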
TDP1 cell CPT = qHTS for Inhibitors of human tyrosyl-DNA phosphodiesterase 1 (TDP1): qHTS in cells in presence of CPT; AID 686979, 2013; chicken DT40 Tdp1-/-;hTDP1 cells + 20 nM CPT, ATP luminescence, 48 h; actives 12% (n = 420,000); Potency, µM (top dose mostly 46.2 µM), without a hit: at the highest dose activity change, negative = growth inhibition, hits mostly inhibitors; note: potency is the fitted concentration of half-maximal effect; nearly all actives have a fitted effect of over 55% in size
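Chicken DT40 Tdp1-/- cells stably complemented with human TDP1 were seeded at 400 cells/well in medium containing 20 nM camptothecin, exposed to pin-transferred compounds, and grown at 37 °C for at least 48 hr. Viability was read as ATP luminescence.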
IL1B secr inh = qHTS for Inhibitors of Inflammasome Signaling: IL-1-beta AlphaLISA Primary Screen; activity change, % at 57.5 µM; actives 4.7% (n = 360,000); THP-1 LPS/ATP IL-1B secretion, AlphaLISA, 16 h; active compounds read low; AID 743279, 2014; in the data active = activity change below about -50%; inconclusive = mostly about -30% to -49%
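Secreted IL-1B measured by AlphaLISA bead assay after 16 h compound exposure of THP-1 cells; compounds (final up to 57.5 uM) added 1 h before LPS (250 ng/mL) and ATP (1.25 mM) stimulation; lower signal means less secretion.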
HT1080 IDH1KD tx = qHTS for induction of synthetic lethality in tumor cells producing 2HG: qHTS for the HT-1080-IDH1KD cell line | Potency, µM (highest dose often 46.1 µM), inactives show at the highest dose activity, negative = toxicity, actives largely listed as cytotoxic | AID 686971, 2013 | HT-1080 IDH1 knockdown viability, ATP luminescence, 48 h | actives 2% (n = 360,000);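 note: potency is the fitted concentration of half-maximal effect; 0% = DMSO wells and -100% = cell-free medium wells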
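Viability of IDH1-knockdown HT-1080 fibrosarcoma cells was assessed by CellTiter-Glo after 48 h at 37 °C with titrated compound; concentration-effect curves were classified by fit quality and response size.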
HT1080-NT tox = qHTS for induction of synthetic lethality in tumor cells producing 2HG: qHTS for the HT-1080-NT fibrosarcoma cell line; AID 686970, 2013; Potency, µM (doses to about 46.1 µM), inactives show at the highest dose activity, negative = less viability, actives largely listed as cytotoxic; HT-1080-NT fibrosarcoma viability, CellTiter-Glo ATP luminescence, 48 h; actives 1.6% (n = 360,000);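 note: NT is the 2HG producing partner of a matched IDH1 knockdown line; potency is the fitted concentration of half-maximal effect; 0% = DMSO-treated cells and -100% = media-only wells without cells; nearly all actives have a fitted effect of over 55% in size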
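HT-1080-NT; 750 cells/well; 5% FBS RPMI; 48 h compound, 37 degrees C; CellTiter-Glo luminescence; curve fitting and curve-class assignment.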
TDP1 cell noCPT = qHTS for Inhibitors of human tyrosyl-DNA phosphodiesterase 1 (TDP1): qHTS in cells in absence of CPT | Potency, µM (highest dose often 46.2 µM), for the others: at the highest dose activity change, negative = growth inhibition, usual class: inhibitors | actives 15% (n = 420,000) | DT40 Tdp1-/- hTDP1 cells, no CPT, ATP luminescence, 48 h; note: potency is the fitted concentration of half-maximal effect; nearly all actives have a fitted effect of over 55% in size
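Readout: luminescence from CellTiter-Glo after 30 min in the dark at RT. Cells: DT40 Tdp1-/- with stable hTDP1, 400/well. Exposure: compounds alone, ≥48 hr, 37 °C.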
An asterisk follows results filed as active; u = inconclusive; x = not tested or not shown; ! = not active in a repeat; [ ] = dose if it differs, or a comment. The entries come from a sample that favours hits as a whole. Unless noted, calls come from the whole dose curve; as a rule, active = well fitted curve in the direction sought with a large enough effect; inconclusive = small, poorly fitted or top-dose-only effect, or another doubt; inactive = no such curve, though single readings can be large; an effect the other way counts as inactive or inconclusive. Unless noted, % is set by controls: 0 for no effect and ±100 for the full control effect.

SMILES	ALOX12 inh	TDP1 cell CPT	IL1B secr inh	HT1080 IDH1KD tx	HT1080-NT tox	TDP1 cell noCPT
Cc1ccccc1C(=O)N1CCC(C(=O)Nc2cccc(S(=O)(=O)N3CCCCC3)c2)CC1	u	u	-13	-2%	-2%	u
Cc1ccc(S(=O)(=O)c2c(C)c(C)c(C)[nH]c2=O)cc1	-4%	-26%	13	5%	12%	13%
O=C1C(=O)N(CCCc2ccccc2)c2ccccc21	x	2.1µM*	-5	3%	2%	1.6µM*
CCC(NC(=O)c1cc(Cn2ccc3ccccc32)[nH]n1)c1ncccc1C (centres undefined)	111%	x	x	x	x	x
CCOC(=O)c1c(C)n(C)c2ccc(OCC(O)Cn3c(C)nc4ccccc43)cc12 (centres undefined)	23%	u	-54*	u	-26%	18µM*
COc1ccccc1OCC(=O)NCC1CCCN(C(=O)c2ccccc2C(C)=O)C1 (centres undefined)	5%	8%	-7	14%	6%	3%
CCN(C(=O)CSc1nc(-c2ccc(C(C)C)cc2)no1)c1ccccc1	-21%	15µM*	x	x	x	u
COCCNC(=O)[C@@H]1C[C@H](Oc2ccccc2)CN1C(=O)CCc1nc2ccccc2[nH]1	38%	x	x	x	x	x
CC(C)=CCc1c2c(c3occ(-c4ccc(O)c(O)c4)c(=O)c3c1O)C=CC(C)(C)O2	40µM*!	1.3µM*	-62*	u	u	1.5µM*
COc1cc(/C=C2/C(=O)NN(c3ccc(Cl)c(Cl)c3)C2=O)cc([N+](=O)[O-])c1O	35µM*	-8%	-14	-5%	4%	11%
Clc1ccc(-c2nc3ccc(Br)cn3c2Cc2ccsc2)cc1	u	16µM*	44	u	-17%	16µM*
CC(C)NC(=O)C(NC(=O)c1ccc2c(c1)OCO2)C1CCN(C(=O)c2ccc(F)cc2)CC1 (centres undefined)	14%	x	x	x	x	x
COc1cc(SC)ccc1C(=O)N1CCN(c2ccccc2)CC1	-2%	-9%	-80*	-7%	1%	u
CCn1ccc2cc(S(=O)(=O)N3CCC(C(=O)NCCCOC(C)C)CC3)ccc21	5%	x	x	x	x	x
CC(C(=O)NCC1CCCO1)N(C(=O)c1snc(C(N)=O)c1N)c1ccccc1 (centres undefined)	-6%	-7%	-8	1%	3%	-2%
CCCCN1C2=C(C(=O)CCC2)C(c2ccc(Cl)c(Cl)c2)C2=C1c1ccccc1C2=O (centres undefined)	-11%	16µM*	-11	6%	2%	u
O=C(NC12CC3CC(CC(C3)C1)C2)C1CC(=O)N(c2ccc(Br)cc2)C1 (centres undefined)	x	13µM*	5	7%	3%	23µM*
C[C@H]1[C@@H]2[C@@H](O)C([C@H](C)C(=O)N3CCCC3)CC[C@@]2(C)CC[C@@H]1NC(=O)COc1ccccc1 (some centres undefined)	59%	x	x	x	x	x
Cc1ccsc1-c1cc2nc(Nc3ccc(F)cc3)n(C)c(=O)c2s1	3%	u	-23	-11%	-1%	u
CCN(CC)C(=O)c1cc2c(=O)n3cccc(C)c3nc2n1C	-11%	-18%	-19	17%	20%	u
CCNC(=S)NNC(=O)c1cc(-c2cccc(C)c2)nc2ccccc12	u	21µM*	-11	6.3µM*	u	7.3µM*
CCOCCCn1c(SCC(=O)Nc2ccc(C)cc2)nc2ccccc2c1=O	-28%	16µM*	x	x	x	15µM*
CCOC(=O)N1CCN(C(=O)C[C@@H]2C[C@@]3(C(=O)OCC)CCC=C3N(Cc3ccco3)C2=O)CC1	0%	0%	4	11%	25%	-13%
COc1ccc(C2CC(c3cccs3)=NN2C(=O)c2ccc(Br)o2)cc1 (centres undefined)	u	23µM*	-5	-5%	-4%	u
